Measurements from PubChem BioAssay AID1619 (SRMLSC, 2009).
Out of some 220,000 compounds screened, about 830 (0.38%) were called active. Not all results are given here. Potency and affinity values are given separately. Values without a mark were called inactive.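 Rule for the calls: active = compound inhibiting the enzyme by more than half at any dose during confirmatory dose-response retesting; inconclusive = strong single-dose inhibitors picked by rank but not retested; inactive = the rest.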 Residues, ends and D or L forms follow the SMILES beside them. *: point of attachment. Bz = O=C(c1ccccc1)*

These compounds were tested against Leucine aminopeptidase (Plasmodium falciparum (isolate 3D7)) (UniProt Q8IL11) (assay: P. falciparum M17LAP inhibitors, primary screen, biochemical, fluorogenic H-Leu-NHMec substrate, 1536-well (AID 1619;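 note: plate controls were full reaction with DMSO carrier for no effect and no enzyme background for full effect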)). Settings: recombinant M17LAP, H-Leu-NHMec fluorogenic kinetic assay; at 30 µM; active compounds read high.
Chain of Leucine aminopeptidase (Plasmodium falciparum (isolate 3D7)) (Q8IL11 whole entry, looked up): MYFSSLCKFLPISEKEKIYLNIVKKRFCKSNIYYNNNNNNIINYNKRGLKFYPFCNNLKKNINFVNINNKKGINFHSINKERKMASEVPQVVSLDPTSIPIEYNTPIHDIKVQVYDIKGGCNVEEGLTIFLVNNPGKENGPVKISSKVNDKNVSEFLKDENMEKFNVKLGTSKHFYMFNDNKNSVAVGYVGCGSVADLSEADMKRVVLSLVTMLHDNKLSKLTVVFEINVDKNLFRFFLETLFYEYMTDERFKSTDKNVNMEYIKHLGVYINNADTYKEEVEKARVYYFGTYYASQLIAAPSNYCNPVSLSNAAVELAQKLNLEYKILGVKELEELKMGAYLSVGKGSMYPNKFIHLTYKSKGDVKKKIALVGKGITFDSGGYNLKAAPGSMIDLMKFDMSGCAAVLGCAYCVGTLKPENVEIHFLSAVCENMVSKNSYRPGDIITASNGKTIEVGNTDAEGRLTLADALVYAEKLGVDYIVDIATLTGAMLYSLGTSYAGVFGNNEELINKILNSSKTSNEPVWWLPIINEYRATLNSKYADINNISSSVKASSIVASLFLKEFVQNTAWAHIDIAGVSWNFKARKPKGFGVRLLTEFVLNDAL

Structure (SMILES)	inhibition
CCCCC(=O)NC(=S)Nc1cccc(NC(=O)c2ccccc2)c1	2.99%
O=C(NCc1ccc2c(c1)OCO2)C1CCC(CNc2c(N3CCCC3)c(=O)c2=O)CC1 (stereo not given)	9.79%
Cc1noc(C)c1CSCc1ccc(Cl)cc1	2.99%
COc1ccc(-c2nc(=S)n3ccsc3n2)cc1OC	-2.9%
O=C(NCc1ccccc1)N1CCN(c2ccc(F)cc2)CC1	13.1%
O=C(c1ccc(S(=O)(=O)N2CCOCC2)cc1)N1CCOCC1	-9.29%
Cc1cc(C)cc(-n2c(SCC(=O)NCc3ccc4c(c3)OCO4)nc3ccccc3c2=O)c1	19.8%
O=C1CCCC/C1=C/Nc1ccc(S(=O)(=O)Nc2ncccn2)cc1	6.19%
Cc1cc(C)nc(NS(=O)(=O)c2ccc(Br)cc2)n1	15.3%
C=CCOC(=O)c1c(C)nc2cc3c(cc2c1C)OCO3	9.48%
Cc1ccc(C(=O)CC(C(=O)O)n2cnc([N+](=O)[O-])n2)cc1 (stereo not given)	11.1%
O=C(NCc1cccs1)C(=O)c1cn(CC(=O)N2CCCC2)c2ccccc12	24.7%
O=C(c1ccco1)c1cn(CC(=O)N2CCCCC2)c2ccccc12	33.5%
CCN(CC)C(=O)Cn1cc(C(=O)C(=O)NCc2ccco2)c2ccccc21	25.3%
O=C(NCc1ccco1)C(=O)c1cn(CC(=O)N2CCCCC2)c2ccccc12	8.43%
Cc1ccc(N=C(NO)c2nonc2N)c(C)c1	14.3%
O=C(Cn1c(=O)oc2ccccc21)NCCc1ccccc1Cl	1.7%
NC(=S)c1ncc(C(F)(F)F)cc1Cl	-12.7%
CC(C)NC(=O)c1cnc(Sc2ncc(C(F)(F)F)cc2Cl)n1C	6.92%
O=C(c1cc[n+]([O-])cc1)N1CCc2c([nH]c3ccccc23)C1c1ccccc1Cl (stereo not given)	15.1%
O=C(c1nc(-c2ccccc2)n(-c2ccccc2)n1)N1CCN(S(=O)(=O)c2ccccc2)CC1	-12.4%
CCOc1ccc(C(=O)NCC(=O)OCc2cc(C(C)=O)ccc2OC)cc1	3.31%
CCC(C)C(NC(=O)c1ccccc1NC(=O)c1ccco1)C(=O)NNC(=O)c1ccncc1 (stereo not given)	3.96%

Structure (SMILES)	inhibition
CC(=O)c1ccc(Nc2cnn(C34CC5CC(CC(CC(=O)O)(C5)C3)C4)c(=O)c2Cl)cc1	46.4%
Cc1cccc(Nc2cnn(C34CC5CC(CC(CC(=O)O)(C5)C3)C4)c(=O)c2Cl)c1	39.2%
CCc1ccc(Nc2cnn(C34CC5CC(CC(CC(=O)O)(C5)C3)C4)c(=O)c2Cl)cc1	53.3%
O=C(O)C12C[C@H]3C[C@@H](C1)CC(n1ncc(N4CCN(c5ccccc5)CC4)c(Cl)c1=O)(C3)C2	36.9%
O=C(O)C12CC3CC(C1)CC(n1ncc(N4CCN(c5ccccc5)CC4)c(Cl)c1=O)(C3)C2	61.6%
Cc1cc(C)cc(Nc2cnn(C34CC5CC(CC(CC(=O)O)(C5)C3)C4)c(=O)c2Cl)c1	45.8%
CCOC(=O)c1csc(NC(=O)CSc2nnnn2-c2ccc(OC)c(OC)c2)n1	11.3%
COc1cccc(-n2c(SCC(=O)N3CCCCC3)nc3c([nH]c4ccccc43)c2=O)c1	-3.56%
CC(=O)NC(Cc1ccccc1)C(=O)NC1CCN(C(=O)c2ccc([N+](=O)[O-])cc2)CC1 (stereo not given)	-3.72%
O=C(O)CCC(NC(=O)C(Cc1ccc2c(c1)OCO2)NC(=O)c1ccccc1)C(=O)O (stereo not given)	46.2%
O=C(NC(Cc1ccccc1)C(=O)NC(Cc1ccccc1)C(=O)O)c1ccccc1 (stereo not drawn) (Bz-Phe-Phe-OH; configuration not given here)	45.6%
O=C(O)c1ccc(-n2cccc2/C=C2/NC(=O)N(c3ccccc3)C2=O)cc1	11.3%
O=C(O)c1ccc(COc2ccccc2/C=C2/NC(=O)N(c3cccc(Cl)c3)C2=O)cc1	7.83%
CCc1noc(C)c1C(=O)Nc1nc(-c2cc(C)ccc2C)c(C)s1	-3.18%
CC1=C(C)CC(C(=O)Nc2nc(-c3ccc(F)cc3)c(C)s2)C(C(=O)O)C1 (stereo not given)	48.9%
CC(=O)C1=C(O)C(=O)N(Cc2ccco2)C1c1ccc(F)cc1 (stereo not given)	11%
CC(=O)C1=C(O)C(=O)N(Cc2ccco2)C1c1ccccc1 (stereo not given)	6.17%
Cc1ccc(S(=O)(=O)N2CCCC2C(=O)N2CCCCCC2)cc1 (stereo not given)	-4.09%
COc1ccc2c(C(F)(F)F)cc(=O)oc2c1C	-5.82%
CC(Sc1nc(-c2ccccc2)cs1)C(=O)Nc1ccc(Cl)cn1 (stereo not given)	13.8%
CC(Sc1nc(-c2ccc(F)cc2)cs1)C(=O)Nc1ccc(Cl)cn1 (stereo not given)	15.1%
Cn1c(=O)c(C(=O)Nc2ccccc2S(N)(=O)=O)c(O)c2ccccc21	-0.17%
